For orientation: inhibition means the drop in the measured response relative to a control, in per cent.

The structures appear in SMILES notation. Screen size: about 22,000 compounds; about 460 (2.1%) were called active. Inconclusive results (about 2%) are left out.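 How the source made its calls: active means mean inhibition across valid replicates above about 65% (limit read from the data); inconclusive means mean under the limit, yet half or more replicates past it; inactive means the rest.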 The list comes from a sample in which actives are over-represented; it also holds similar structures and randomly drawn compounds.

The assay is described as follows: Hedgehog pathway signaling inhibitors, primary screen, luminescence, Shh-LIGHT2 cells, Gli-luciferase (AID 2313).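 Further: pathway switched on by Shh-conditioned medium diluted 1 in 25 in low serum.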 Particulars: Shh-LIGHT2 Gli-luciferase reporter, 30 h; hits give high values.
As to `COCc1nc2c([nH]1)C(c1ccccc1COc1ccc(Cl)cc1)C(C#N)=C(N)O2` (stereo not given), the inhibition is -16.6% (inactive).

As for `Cc1noc(C)c1NC(=O)Nc1cccc2c1O[C@H](CN(C)S(C)(=O)=O)[C@H](C)CN([C@H](C)CO)C2=O`, the inhibition is -13.4% (inactive).

Consider `C=CC1(C)C=C2CCC3C(C)(C)C(O[C@@H]4O[C@@H](CO)[C@H](O)[C@H]4O)CCC3(C)C2CC1O[C@@H]1O[C@H](C)[C@@H](OC)[C@H](O)[C@H]1O` (stereo not given in full), for which the inhibition is -27.2% (inactive).

Consider `C[C@@H]1CN([C@@H](C)CO)C(=O)c2cccc(NC(=O)Nc3ccc(F)cc3)c2O[C@H]1CN(C)Cc1ccc(-c2ccccc2)cc1`, for which the inhibition was 2.55% (inactive).

On to `Cc1ccc(NC(=O)C2C3C=CC(C3)C2C(=O)O)cc1` (stereo not given), for which the inhibition is -27.3% (inactive).

Regarding `CC[C@]1(O)C[C@@H]2CN(CCc3c([nH]c4ccccc34)[C@@](C(=O)OC)(c3cc4c(cc3OC)N(C)[C@H]3[C@@](O)(C(=O)OC)[C@H](OC(C)=O)[C@]5(CC)C=CCN6CC[C@]43[C@@H]65)C2)C1`, the inhibition is 88.5% (active).

Take `Cc1ccc(-n2nnnc2-c2cnn(-c3ccccc3)c2C)cc1`: the inhibition is 88.7% (active).

Take `C[C@@H]1CN([C@H](C)CO)C(=O)Cc2cc(NC(=O)C3CCCCC3)ccc2O[C@@H]1CN(C)S(C)(=O)=O`: the inhibition was -14.6% (inactive).

Turning to `Cc1onc(-c2c(Cl)cccc2Cl)c1C(=O)N=S(C)(C)=O`, the inhibition was -19% (inactive).

With `Cc1ccoc1CC[N+](C)(C)C`, the inhibition is -11.8% (inactive).

Regarding `C[C@@H]1CN([C@@H](C)CO)C(=O)c2cc(NC(=O)c3ccncc3)ccc2O[C@@H]1CN(C)Cc1ccncc1`, the inhibition was 9.73% (inactive).

For the molecule `C[C@H](CO)N1C[C@H](C)[C@H](CN(C)C(=O)Nc2ccc(C(F)(F)F)cc2)Oc2ccc(N(C)C)cc2CC1=O`, the inhibition was -27.1% (inactive).

For `Cc1ccc(S(=O)(=O)Nc2cccc3c2O[C@H](CN(C)S(=O)(=O)c2cn(C)cn2)[C@H](C)CN([C@H](C)CO)C3=O)cc1`, the inhibition is 21.4% (inactive).

In the case of `C[C@H]1CN([C@@H](C)CO)C(=O)c2cc(NC(=O)Cc3cn(C)c4ccccc34)ccc2O[C@@H]1CN(C)Cc1ccc(Cl)c(Cl)c1`, the inhibition is 15.9% (inactive).

`Cc1noc(C)c1NC(=O)Nc1ccc2c(c1)CC(=O)N([C@H](C)CO)C[C@@H](C)[C@@H](CN(C)S(=O)(=O)c1ccc(Cl)cc1)O2`: the inhibition was -13.6% (inactive).

`CC(=O)Nc1nc2ccccc2s1`: the inhibition was -52.3% (inactive).

In the case of `COc1ccc(CN2C(=O)CC(Cc3ccc(C)cc3)C2=O)cc1OC` (stereo not given), the inhibition is 4.43% (inactive).

With `CC[N+]1=C(C)C(C)(C)c2cc(-c3ccccc3)ccc21`, the inhibition is 32.5% (inactive).

For the molecule `CCN(c1ccccc1)S(=O)(=O)c1ccc(C)cc1`, the inhibition is -25.3% (inactive).

For `Cc1ccc(S(=O)(=O)N(C)C[C@H]2Oc3ccc(NC(=O)C4CC4)cc3C(=O)N([C@H](C)CO)C[C@H]2C)cc1`, the inhibition was 2.25% (inactive).

The values above are taken from PubChem BioAssay AID2313 (Broad Institute, 2010).
